In all, about 1,200 compounds went through this assay and about 600 (50%) were called active. The set was probably picked from earlier hits. The list shows a part of the results. Results with a measured potency or affinity are listed apart. A number with no mark means an inactive call. Cut-off read from the data, not from the text of the source: active = inhibition above about 42%; inactive = the rest.
Each compound was assayed against SUMO-conjugating enzyme UBC9 (Homo sapiens) (UniProt P63279) (assay: blockers of UBC9-mediated SUMO conjugation – biochemical, AlphaScreen, SUMOylation inhibitor project, confirmation (AID 2018)). Conditions: AlphaScreen in vitro SUMOylation assay; at 35 µM; active compounds read high.
Chain of SUMO-conjugating enzyme UBC9 (Homo sapiens) (P63279 whole entry, looked up): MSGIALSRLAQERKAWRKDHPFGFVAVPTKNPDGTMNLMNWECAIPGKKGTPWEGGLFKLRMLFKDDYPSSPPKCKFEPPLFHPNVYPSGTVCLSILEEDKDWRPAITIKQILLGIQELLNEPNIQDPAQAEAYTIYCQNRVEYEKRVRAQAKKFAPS

Structure (SMILES)	inhibition
O=c1cc(-c2ccc(F)cc2)[nH][nH]1	24.9%
CCOC(=O)c1sc(NC(=O)c2cccc(S(=O)(=O)N3CCc4ccccc43)c2)c(C#N)c1C	33.4%
c1cc(Nc2ncnc3sc4c(c23)CCC4)ccn1	12.9%
COc1ccc(NC(=O)N2c3ccc(OC)cc3C(C)=CC2(C)C)cc1	28.1%
CCOc1ccc2c(c1)C(NC(C)=O)C(=O)N2CCN1CCOCC1 (centres undefined)	95.9% (active)
Cc1cccc(C(=O)O)c1NC(=O)c1ccc(F)cc1	2.9%
COn1c(C)c(C)c2c3nonc3ccc21	19.1%
CCOC(=O)N1CCN(C2=C(NS(=O)(=O)c3ccc(NC(C)=O)cc3)C(=O)c3ccccc3C2=O)CC1	53.7% (active)
Oc1ccc(C=Nc2cccc3ccccc23)c(O)c1	42.8% (active)
CC(C)c1ccc(NC(=O)C[n+]2ccn(C3=C([O-])c4ccccc4C3=O)c2)cc1	61.2% (active)
C/C(=C\C(=S)Nc1ccccc1)Nc1cccc2ccccc12	29.8%
S=C(Nc1ccc2nc(-c3ccccn3)c(-c3ccccn3)nc2c1)N1CCOCC1	3.8%
O=[N+]([O-])c1ccc(Cl)c(C2Nc3cccc4cccc(c34)N2)c1	30.6%
COc1ccc2nc(-c3ccco3)c(-c3ccco3)nc2c1	76.8% (active)
c1ccc(Nc2ccccc2Nc2ccccn2)nc1	-1.2%
Cc1n[nH]c(=S)n(NC(=O)/C=C/C(=O)Nn2c(=S)[nH]nc(C)c2=O)c1=O	101% (active)
Cc1nn(-c2ccccc2)c2c1C(c1ccc(F)cc1)C(C#N)=C(N)O2 (centres undefined)	0%
COCCNC(=S)Nc1ccc2nsnc2c1	6.6%
CCC(C(=O)O)n1nnc(-c2ccc(OCc3ccccc3)c(OC)c2)n1 (centres undefined)	2%
COCCN=c1scc(-c2ccco2)n1/N=C/c1ccc(O)c(O)c1O	82.6% (active)
CC1=NN(c2ccccc2)C(=O)/C1=C/c1ccc(Cl)cc1	58.2% (active)
N#Cc1cnn2c(-c3ccccc3)ccnc12	3.3%
Fc1cccc(NC(=S)Nc2cccc3ccccc23)c1	24.1%
Cc1cccn2c(=O)c3cc(C(=O)NC4CCCCCC4)sc3nc12	33.8%
O=C(Nc1ccc2nsnc2c1)N1CCCCC1	2.3%

Structure (SMILES)	inhibition
O=C(c1cccn2c(=O)c3cc4ccccc4cc3nc12)N1CCN(c2ccccc2)CC1	27.6%
Cc1[nH][nH]c(=O)c1C(c1ccc(-c2ccc(F)cc2)o1)c1c(C)[nH][nH]c1=O	59.6% (active)
Oc1ccc(/C=N/Nc2cc(N3CCCC3)nc(N3CCCC3)n2)cc1	82.3% (active)
CCOc1ccc(N2CC(C(=O)NCc3ccc(F)cc3)CC2=O)cc1 (centres undefined)	6.3%
N#Cc1c(N)n(CCNC(=O)c2ccccc2)c2nc3ccccc3nc12	29.4%
COc1ccc(N(C)C(=O)Nc2ccc3nsnc3c2)cc1	7.7%
Cc1c(CC(=O)O)c(=O)oc2c(C)c(OCc3ccccc3Br)ccc12	85.8% (active)
Fc1cccc(Cl)c1C1Nc2cccc3cccc(c23)N1	53.9% (active)
CCOc1ccc(C(Nc2cccnc2)c2cc(Cl)c3cccnc3c2O)cc1 (centres undefined)	-212%
Cc1ccc(S(=O)(=O)c2c(N)n(/N=C/c3ccco3)c3nc4ccccc4nc23)cc1C	26.1%
CNCc1ccccc1Sc1ccc(O)c(O)c1	-26.2%
Cc1cc(Br)ccc1-n1[nH]c(C)c(C=Nc2cccc3nsnc23)c1=O	39.7%
CCOC(=O)c1nn(-c2ccc3c(c2)CCN3C(C)=O)cc1O	16.7%
O=C1CC(c2ccco2)CC(O)=C1C=Nc1cc(Cl)ccc1Cl (centres undefined)	17.2%
NNC(=O)c1oc2nc(-c3ccco3)cc(-c3ccco3)c2c1N	56.6% (active)
COc1ccc2cc3c(N)nn(C(=O)Cc4ccc(Cl)cc4)c3nc2c1	19.7%
O=C(O)CN1C(=O)/C(=C\c2cc([N+](=O)[O-])ccc2OCc2ccccc2Cl)SC1=S	63% (active)
O=C(Nc1ccc(Cl)c(Cl)c1)Nn1cnnc1	-10.6%
COc1ccc(S(=O)(=O)Nc2ccc(O)c3ccccc23)cc1	48.3% (active)
O=C(NCc1ccccc1)c1ccc2nc(-c3ccco3)c(-c3ccco3)nc2c1	65.7% (active)
Cn1c(-c2ccc(C=O)s2)nc2ccccc21	14.4%
COc1ccc(-c2cc(C(F)(F)F)n3ncc(C(=O)NCc4ccco4)c3n2)cc1	32.4%
S=c1[nH]nc(-c2cccnc2)n1/N=C/C=C/c1ccco1	15.4%
Cc1[nH]n(-c2ccccc2)c(=O)c1C(C[N+](=O)[O-])c1ccc(Br)cc1 (centres undefined)	101% (active)
O=[N+]([O-])c1c(NCc2ccccc2)cc(N2CCc3ccccc3C2)c2nonc12	38.5%

Structure (SMILES)	inhibition
CC1=NN(c2ccc(Br)cc2)C(=O)/C1=C/c1cccs1	59.4% (active)
O=C(CSc1nnc(-c2ccco2)c(-c2ccco2)n1)c1ccccc1	76.2% (active)
Cc1c(N2C(=O)c3ccc4c5c(ccc(c35)C2=O)CC4)c(=O)n(-c2ccccc2)n1C	93.9% (active)
N#CC(c1nc2ccccc2nc1N1CCCC1)S(=O)(=O)c1cccs1 (centres undefined)	37.3%
Cc1ccc2[nH]c3c(c2c1)CN(C(=O)CN1CCCc2ccccc21)CC3	41%
Cc1ccc(Sc2cc(NCCCO)c([N+](=O)[O-])c3nonc23)cc1	35.8%
O=C(CNc1cccc2ccccc12)N/N=C/c1ccc([N+](=O)[O-])o1	37.5%
Cn1cc2ccc(N)cc2n1	-18.5%
COc1cccc(Cn2cccc(NC(=O)Nc3ccccc3C)c2=O)c1	31.1%
Cc1[nH][nH]c(=O)c1C(c1ccc(-c2cccc(Cl)c2)o1)c1c(C)[nH][nH]c1=O	101% (active)
Cc1ccc(-c2[nH]c(-c3ccc(C(=O)O)cc3)nc2-c2ccccc2)cc1	49.3% (active)
CC(=O)Nc1ccc(S(=O)(=O)Nc2cccn(Cc3ccc(C)cc3)c2=O)cc1	1.7%
O=C(N/N=C/c1ccc(O)cc1O)C(=O)N/N=C/c1ccc(O)cc1O	101% (active)
CC1=NN(c2ccc(C)cc2C)C(=O)C1C(c1cccc(O)c1)C1C(=O)N(c2ccc(C)cc2C)N=C1C (centres undefined)	81.1% (active)
CCN(CC)S(=O)(=O)c1ccc(C)c(NC(=O)CSc2ncc(C(F)(F)F)cc2Cl)c1	11.7%
CC(=O)c1ccc(NC(=O)Nc2cccnc2)cc1	-7.1%
O=C(CNc1ccc2ccccc2c1)N/N=C/c1cc2ccccc2nc1Cl	37.3%
CN(C)c1ccc(/C=N/Nc2cc(N3CCOCC3)nc(N3CCOCC3)n2)cc1	39.5%
CCc1ccc2c(c1)c1nc(C)sc1n2CC	20.9%
Cc1ccc(NC(=O)CCC(=O)OCC(=O)c2ccc(-c3ccccc3)cc2)cc1	22.2%
COc1ccccc1Oc1c(C)oc2cc(OC(=O)c3ccco3)ccc2c1=O	18.7%
CN(C)c1ccc(NC(=O)CSc2nnc(-c3ccco3)c(-c3ccco3)n2)cc1	46.4% (active)
COC(=O)C1C(O)=C(C(C)=Nc2cccc3ccccc23)C(=O)CC1(C)C (centres undefined)	-0.8%
CC(C)c1ccccc1NC(=O)COc1ccc(C(=O)NCCc2ccccc2)cc1	26.7%
CN(C)c1cccc2cccc(N(C)C)c12	3.1%

Structure (SMILES)	inhibition
COCCn1c(N)c(C(=O)NCc2cccs2)c2nc3ccccc3nc21	-23.2%
COCCN(CCOC)c1nc(N)c2c(N)nc3c(c2c1C#N)CC(=O)N3Cc1ccc(Cl)cc1	11.2%
CCc1ccc(S(=O)(=O)Nc2ccc(O)c3ccccc23)cc1	38.3%
Cc1cccn2c(=O)c3cc(S(=O)(=O)c4ccccc4)c(=N)n(Cc4ccco4)c3nc12	27.5%
Cc1oc2c(c(C)cc3oc(=O)c(CC(=O)NCC(=O)NCC(=O)O)c(C)c32)c1C	-1.1%
CN(CCC#N)C(=O)COC(=O)c1c2c(nc3ccccc13)/C(=C/c1ccco1)CC2	43.2% (active)
COc1ccc(C(=O)CSc2nnc(-c3ccco3)c(-c3ccco3)n2)cc1	43% (active)
COc1cccc(C(c2c(C)[nH]n(-c3ccccc3)c2=O)c2c(C)[nH]n(-c3ccccc3)c2=O)c1OC	89.3% (active)
CCOC(=O)N1CCc2c(sc3c2c(=O)n(Cc2ccccc2)c(=O)n3CC(=O)NCCOC)C1	15.2%
Oc1ccc2ccccc2c1C=Nc1ccc(Cl)cn1	26.1%
CC(=O)c1ccc(NC(=S)Nc2cccc3ccccc23)cc1	7.1%
C/C(CCc1ccco1)=N\NC(=O)CNc1cccc2ccccc12	6.1%
COc1ccc(S(=O)(=O)C(C#N)c2nc3ccccc3nc2N2CCC(C)CC2)cc1 (centres undefined)	15.7%
CC(C)(C)c1cc(=O)n(-c2ccccc2)[nH]1	22.8%
COc1ccc(N2C3=C(CC4=C2CCCC4=O)C(=O)CCC3)cc1	19.3%
Cc1ccc(Cn2nnnc2CN2CCC(NC(=O)C(C)(C)C)CC2)cc1	-8.9%
COc1ccc(S(=O)(=O)C(C#N)c2nc3ccccc3nc2N2CCCC(C)C2)cc1 (centres undefined)	49.9% (active)
CC1=NN(c2ccccc2)C(=O)/C1=C/c1cccs1	40.6%
O=C1OC(Nc2ccc3ncccc3c2)c2ccccc21 (centres undefined)	2.1%
CC(C)N(C(=O)Nc1ccc2nccnc2c1)C(C)C	44.2% (active)
CCOC(=O)N1CCC(c2cc(=O)n(-c3ccccc3)[nH]2)CC1	16.1%
COC1=C(Nc2ccccc2)C(=O)c2ccccc2C1=O	93% (active)
Cc1ccc(Nc2nc(=O)c3cc([N+](=O)[O-])ccc3s2)cc1	24.2%
COCC(C)N1C(=O)Cc2c1nc(N)c1c(N)nc(N3CCN(c4ccccc4F)CC3)c(C#N)c21 (centres undefined)	37.8%
